In PubChem BioAssay (NCI):
This is part of a sample that, as a whole, favours compounds with a hit. Of some 83,000 tested, about 20% had one in any assay.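 48-hour exposure, single concentration, 96-well plates; percent growth endpoint where 0 means no net growth. Active: below 10.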 Unmarked numbers belong to inactive results. The source made the active and inactive calls.

Experiments:
Test in all cases: NCI-60 one-dose screen, 48 h (100 = growth as untreated, 0 = no growth, -100 = all killed)
Conditions in all cases: 10 µM unless noted
SR leukemia = tested on: SR leukemia
RPMI-8226 leukemia = tested on: RPMI-8226 leukemia
OVCAR-8 ovarian = tested on: OVCAR-8 ovarian
OVCAR-5 ovarian = tested on: OVCAR-5 ovarian
OVCAR-4 ovarian = tested on: OVCAR-4 ovarian
SK-OV-3 ovarian = tested on: SK-OV-3 ovarian
IGROV1 ovarian = tested on: IGROV1 ovarian
OVCAR-3 ovarian = tested on: OVCAR-3 ovarian
HS 578T breast = tested on: HS 578T breast
NCI/ADR-RES ovarian = tested on: NCI/ADR-RES ovarian
T-47D breast = tested on: T-47D breast
BT-549 breast = tested on: BT-549 breast
MDA-MB-435 melanoma = tested on: MDA-MB-435 melanoma
SW-620 colon = tested on: SW-620 colon
MCF7 breast = tested on: MCF7 breast
HCT-116 colon = tested on: HCT-116 colon
KM12 colon = tested on: KM12 colon
HCC-2998 colon = tested on: HCC-2998 colon

| Structure (SMILES) | growth (SR leukemia) | growth (RPMI-8226 leukemia) | growth (OVCAR-8 ovarian) | growth (OVCAR-5 ovarian) | growth (OVCAR-4 ovarian) | growth (SK-OV-3 ovarian) | growth (IGROV1 ovarian) | growth (OVCAR-3 ovarian) | growth (HS 578T breast) | growth (NCI/ADR-RES ovarian) | growth (T-47D breast) | growth (BT-549 breast) | growth (MDA-MB-435 melanoma) | growth (SW-620 colon) | growth (MCF7 breast) | growth (HCT-116 colon) | growth (KM12 colon) | growth (HCC-2998 colon) |
| --- | --- | --- | --- | --- | --- | --- | --- | --- | --- | --- | --- | --- | --- | --- | --- | --- | --- | --- |
| COC(=O)CC[C@@H]1O[C@@H](c2cccc(C(F)(F)F)c2)[C@@H](O)[C@H]1O | 97.1% | 109% | 110% | 97.1% | 105% | 97.8% | 112% | 99.4% | 93.8% | 108% | 98.8% | 98.9% | 102% | 100% | 96.7% | 98.2% | 94.1% |  |
| CCOC(=O)NC(C)C | 112% | 113% | 103% | 90.5% | 107% | 117% | 91.2% | 112% | 111% | 93.5% | 100% | 116% | 111% | 111% | 106% | 98.4% | 112% |  |
| CCN(CC)CCCCCNc1cc(OC(=O)c2ccc(Cl)cc2)cc2cccnc12 | 75.3% | 97.7% | 88.3% | 118% | 39.9% | 119% | 161% | 78.7% | 117% | 95.1% | 56% | 98% | 120% | 105% | 86.5% | 83.6% | 111% | 84.9% |
| CCOC(=O)c1cc(C(=O)c2cc(OC)c(OC)c(OC)c2)n2ncccc12 | 18.3% | 19.3% | 30.4% | 63.1% | 62.4% | 26.4% | 47.2% | -15.2% (active) | 31.1% | 3.34% (active) | 58.5% | 37% | -57.2% (active) | 33.6% | 19.7% | 11.8% | 20.8% | 28.3% |
| N#Cc1nc(-c2ccc(Cl)cc2)oc1S(=O)(=O)N1CCN(c2ccc(F)cc2)CC1 | 23.9% | 88.4% | 82.3% | 108% | 106% | 98.3% | 78.8% | 108% | 103% | 101% | 89.3% | 100% | 100% | 72.8% |  | 78.7% |  | 99.4% |
| Cc1cc(N2CCCCC2)cc(C)c1-c1csc(NC(=O)c2ccncc2)n1 | 37.7% | 37.5% | 51.2% | 92.6% | 24.2% | 62.6% | 64.4% | 50.5% | 75.2% | 56.4% | 34.3% | 57.6% | 37.1% | 69.9% | 32.6% | 20.7% | 64.5% |  |
| CCOCCNC1=C(Cl)C(=O)c2ccccc2C1=O | 89.3% | 90.4% | 106% | 120% | 107% | 108% | 112% | 101% | 91.9% | 103% | 90.8% | 107% | 104% | 110% | 69.1% | 88.1% | 91.4% |  |
| CC(C)c1ccc(-n2c(=S)[nH]c3sc4cc(O)ccc4c3c2=O)cc1 | 102% | 100% | 102% | 100% | 111% | 112% | 91.4% | 104% | 92.4% | 103% | 105% | 91.4% | 100% | 96.9% |  | 98.4% | 105% | 103% |
| COc1ccccc1CNc1c2ccccc2nc2ccccc12 | 9.9% (active) | 8.12% (active) | 31.9% | 49.8% | 42.2% | 61.4% | 26.3% | 54.3% | 62% | 34.8% | 46.2% | 77% | 42.6% | 22.1% | 16.8% | 12.7% | 32.9% |  |
| CCN1C(=S)N(c2ccccc2)C2C1NN=c1s/c(=C3\C(=O)N(C(C)C)c4ccccc43)c(=O)n12 (centres undefined) | 46.2% | 97.4% | 54.1% | 93.9% | 1.68% (active) | 104% | 71% | 84.2% | 54.8% | 64.1% | 62.8% | 96.6% | 93.3% | 75.6% |  | 41.7% | 81.7% | 109% |
| C=CCSc1nnc(NC(=O)CCl)s1 | 88.4% | 73% | 92.5% | 120% | 73.2% | 119% | 81.6% | 94.8% | 93.7% | 93% | 90.3% | 79% | 90.8% | 105% |  | 86.3% | 95.3% | 130% |
| CCC(=C(c1ccc(OCCN2CCCCC2)cc1)c1ccc(OCCN2CCCCC2)cc1)c1ccc(Cl)cc1 | -49% (active) | -59.8% (active) | -75.4% (active) | -95.4% (active) | -90.2% (active) | -85.7% (active) | -87.9% (active) | -83.9% (active) | -77.1% (active) | -84.6% (active) | -68.3% (active) | -91.7% (active) | -96.2% (active) | -84.1% (active) | -79.9% (active) | -91.1% (active) | -84% (active) |  |
| CSc1nc2ccccc2cc1/C=C1/C=C(c2ccccc2)NC1=O | 27.4% | 81.9% | 82.5% | 99.5% | 84.7% | 85.1% | 79.4% | 71.7% | 80% | 76.2% | 79.9% | 77.4% | 3.27% (active) | 55.4% | 49.8% | 56.8% | 59.6% |  |
| Clc1cc(Cl)c(Cl)c(-c2nnc(SCc3ccncc3Br)o2)c1 | -26.8% (active) | 72.9% | 120% | 80.1% | 90.6% | 101% | 72.9% | 89% | 90.4% | 89.6% | 96.1% | 99% | 98.4% | 96.5% | 91.8% | 88.8% | 96.2% |  |
| COC(=O)c1c(C)c2n(c1C)C(=O)C(c1ccccc1)=C2 | 102% | 88.5% | 79.2% | 68.9% | 71.2% | 80.8% | -8.44% (active) | 104% | 103% | 86.8% | 37.1% | 51.2% | 78.1% |  | 39% | 74.2% |  | 75.1% |
| CCOC(=O)c1c(NC(=O)c2ccc(Cl)cc2)sc2c(CN(C)C)c(O)ccc12 | -8.09% (active) | -13% (active) | 47.7% | 95.2% | 73.5% | 81.6% | 66.1% | 105% | 79.2% | 73.3% | 71.4% | 100% | 76.7% | 28.1% |  | 70.7% | 87.9% | -71.7% (active) |
| Cn1cc(-c2csc(-c3c[nH]c4ccccc34)n2)c2cnccc21 | -7.21% (active) | -28% (active) | 18.2% | 75.4% | 14.3% | 85.3% | 47.3% | -59.8% (active) | 88.3% | 35.9% | -3.84% (active) | 78.7% | -72.5% (active) | -48% (active) |  | -59.7% (active) | 22.8% | 87% |
